# Screening data from PubChem BioAssay.
# Hits are enriched below; roughly 2% of the tested compounds scored in any of these assays.
# CHRM4 PAM: positive allosteric modulators of human muscarinic M4 receptor | activation, % at 3 µM | actives 0.4% (n = 360,000) | CHO-K1 hM4/Gqi5, Fluo-8 calcium fluorescence, ACh EC20; 0% = ACh EC20, 100% = maximal ACh;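 active = activation above its plate's cutoff, the mean activation of sample wells plus 3 SD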
# Target sequence (P08173 whole entry, looked up): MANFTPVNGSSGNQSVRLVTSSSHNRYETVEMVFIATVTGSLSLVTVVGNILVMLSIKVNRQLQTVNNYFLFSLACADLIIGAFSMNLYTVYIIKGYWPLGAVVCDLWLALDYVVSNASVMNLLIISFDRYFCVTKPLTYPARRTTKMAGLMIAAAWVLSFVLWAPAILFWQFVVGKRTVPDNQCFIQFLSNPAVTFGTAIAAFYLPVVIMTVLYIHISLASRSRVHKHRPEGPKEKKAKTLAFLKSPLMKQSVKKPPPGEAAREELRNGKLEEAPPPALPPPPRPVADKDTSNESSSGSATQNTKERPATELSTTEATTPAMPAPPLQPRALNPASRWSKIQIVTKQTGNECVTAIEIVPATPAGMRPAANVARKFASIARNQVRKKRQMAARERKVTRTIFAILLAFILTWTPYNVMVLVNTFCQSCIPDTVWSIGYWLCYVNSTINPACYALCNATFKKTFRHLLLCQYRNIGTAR
# M4 antag: CHRM4 antagonism in calcium assay | CHO-hM4 cells, ACh EC80, Fluo-8 calcium fluorescence | inhibition, % at 3 µM | actives 0.73% (n = 360,000) | AID 624125;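 active = inhibition above its plate's cutoff, the mean inhibition of sample wells plus 3 SD, cut at about 27% in these data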;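 note: 0% = acetylcholine EC80 with DMSO and 100% = DMSO without agonist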
# CHO-K1 Ca antag: M1 antagonist counterscreen hit in parental CHO-K1 cells. ATP-induced calcium, Fluo-8 fluorescence. inhibition, % at 3 µM. actives 0.6% (n = 360,000);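 active = inhibition above a per-plate cutoff, the plate's mean sample inhibition plus 3 SD, cut at about 24% in these data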;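 note: 0% = DMSO plus EC80 ATP and 100% = DMSO alone without ATP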
# CHRM4 agonist: agonists of human muscarinic M4 receptor (CHRM4) | P08173 | CHO-K1 hM4/Gqi5, Fluo-8 calcium fluorescence; vehicle 0%, full acetylcholine response 100% | activation, % at 3 µM | actives 0.14% (n = 360,000) | AID 624127;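 active = activation above the run mean over all test wells plus 3 SD, cut at about 32% in these data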;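 note: peak over basal fluorescence ratio per well then scaled between controls; 0% = DMSO wells and 100% = acetylcholine at EC100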
# M1 ag parental: nonselective activator or artifact in parental CHO-K1 cells; Fluo-8 calcium fluorescence; scaled to maximal ATP response, vehicle zero; actives 0.48% (n = 360,000); AID 602248; activation, % at 3 µM; in the data active = activation above about 15%;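 note: untransfected CHO-K1 host cells lacking M1 receptor as counterscreen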
# CHO-K1 Ca PAM: M1 PAM counterscreen hit in parental CHO-K1 cells | ATP EC20, Fluo-8 calcium fluorescence; 0% at ATP EC20, 100% at ATP max | activation, % at 3 µM | actives 0.02% (n = 360,000) | AID 602247;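 active = activation above the run cutoff, the mean activation of all test compounds plus 3 SD, cut at about 40% in these data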;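 note: peak over basal fluorescence ratio in a 140 s read after ATP addition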
# Numbers without * were called inactive.
SMILES,CHRM4 PAM,M4 antag,CHO-K1 Ca antag,CHRM4 agonist,M1 ag parental,CHO-K1 Ca PAM
COc1cc(CCCN2C(N)=NC[C@@H]2c2ccccc2)cc(OC)c1OC,11.9,1.9,-12.6,-0.1,-0.4,28.1
COc1ccc(NC(=O)CSc2nc(N)c(NC(=O)c3ccccc3F)c(=O)[nH]2)cc1,16.7*,1.9,5.0,0.7,0.1,-2.1
N#CC1=C(N)NC(SCc2ccc(Br)cc2)=C(C#N)C12CCCCC2,-10.3,19.8,23.7*,12.6,8.5,4.6
Cc1c(NS(=O)(=O)c2cccc(C(=O)N3CCC(C(N)=O)CC3)c2)c(=O)n(-c2ccccc2)n1C,32.2*,-12.4,-14.7,0.3,1.6,17.3
CCCn1c(NC(=O)CN2C(=O)NC3(CCCC3)C2=O)nc2ccccc21,23.2*,-28.3,15.9,3.2,0.3,-30.2
O=C(Nc1ccnn1C1CCN(C2CCC2)CC1)c1ccccc1Cl,0.2,3.4,45.8*,1.5,0.6,9.3
COc1ccc(OC)c(/C=C2/Sc3ccccc3C2=O)c1,-5.1,18.6,34.6*,27.4,37.7*,-5.9
CC(C)N(C(=O)Cn1cnc2c(cnn2-c2ccccc2Cl)c1=O)C(C)C,1.7,0.6,1.4,0.8,0.1,-3.1
CN(Cc1ccccc1)c1nc2c(c(=O)n(C)c(=O)n2C)n1CCCc1ccccc1,-9.6,26.8*,11.5,3.1,3.3,10.0
OC1(c2cccc(C(F)(F)F)c2)CCN(c2ncnc3c2[nH]c2ccccc23)CC1,-12.7,3.9,25.4*,16.1,-0.2,-2.0
COC(=O)[C@@H](Cc1c[nH]c2ccccc12)NC(=O)c1ccc2c(c1)OCO2,-4.4,4.1,15.5,3.1,22.9*,-5.4
C/C(=N/OC(=O)c1c(-c2ccccc2Cl)noc1C)c1cnccn1,-20.9,33.9*,-0.6,4.4,1.7,5.7
CCCCOc1ccc(Cc2c(O)nc(SC)[nH]c2=O)cc1,17.8*,17.7,3.8,4.7,1.0,30.1
COCC(=O)N(Cc1cc2cc(C)ccc2[nH]c1=O)c1ccccc1,23.2*,-21.0,-15.2,2.1,0.8,7.4
CCOC(=O)c1c(-c2cccs2)csc1NC(C)=O,-2.7,16.0,0.2,-0.1,1.2,17.1
Cc1ccc(S(=O)(=O)N2CCCN(c3nccc(C(F)(F)F)n3)CC2)cc1,-5.3,-0.2,-11.7,-1.0,0.1,10.5
Cc1ccc(NC(=O)CC2Nc3ccccc3NC2=O)cc1Cl (stereo not drawn),0.3,12.7,-3.5,0.7,0.3,-5.0
Cc1ccsc1C(=O)OCC(=O)NCc1ccc2c(c1)OCO2,25.4,1.4,-17.6,0.8,0.8,19.9
COc1ccc(CCN2CC(O)=C(c3nc4ccccc4c(=O)[nH]3)C2=N)cc1OC,1.2,4.2,29.7*,0.8,0.1,-8.2
CCOC(=O)N1CCN(CC(O)COc2c(OC)cccc2OC)CC1 (stereo not drawn),1.0,-7.8,-10.8,-0.1,0.7,-0.2
O=C(CC1CCCCC1)NCc1ccccn1,3.5,0.2,-2.9,0.1,0.6,19.9
CCOC(=O)C1=C[C@@H](C2CCCCC2)N(S(=O)(=O)c2ccc([N+](=O)[O-])cc2)[C@H]1c1ccccc1,-12.2,16.5,26.9*,2.2,0.8,3.7
Cc1ccc(NC(=O)[C@@H]2CCCN2C(=O)c2cccs2)cc1S(=O)(=O)N1CCCCC1,2.5,-8.1,-19.9,1.2,0.1,22.6
O=C(c1cccc(Cl)c1)N1CCN(Cc2ccc3c(c2)OCO3)CC1,-5.2,2.8,-2.5,1.0,0.1,-0.1
Cc1cccc(C)c1-n1cccc1/C=C1/C(=N)N2C(=NC1=O)SN=C2S(C)(=O)=O,-11.1,8.2,10.6,-0.7,0.9,-8.8
SMILES,CHRM4 PAM,M4 antag,CHO-K1 Ca antag,CHRM4 agonist,M1 ag parental,CHO-K1 Ca PAM
Cc1cccc(NS(=O)(=O)Cc2ccccc2)c1C,-1.3,3.1,15.4,-0.3,-0.1,-24.6
Nc1c(Cl)ncnc1N/N=C/c1ccncc1,-3.1,2.6,25.7*,0.4,-0.6,-20.0
O=C(OCC(=O)N1CCc2ccccc21)C1=COCCO1,29.5*,9.7,11.5,-1.0,-0.3,2.9
O=C1[C@H]2[C@@H](c3ccc(F)cc3)N3C(=O)N(c4ccccc4)C(=O)[C@@]3(Cc3ccccc3)[C@H]2C(=O)N1C1CCCCC1,6.1,3.5,-13.7,2.4,-0.2,-10.2
COc1ccc(C(=O)/C=C2\Sc3ccccc3N2C)cc1,5.3,-1.8,-8.6,1.2,0.9,27.6
COc1cccc(NC(=O)c2cc(Cl)nnc2Cl)c1,23.9*,-6.6,-11.5,4.5,1.6,20.7
COC(=O)CNC(=O)COC(=O)/C=C/c1cccs1,1.6,4.8,-8.0,-0.2,0.6,19.7
CC(=O)c1ccc(OCCCC(=O)NCC(c2ccco2)N(C)C)cc1 (stereo not drawn),-9.4,3.6,25.4*,1.3,-0.2,-8.2
COc1ccc(CCn2c(O)cc3nn(-c4nc5ccccc5s4)c(=O)c-3c2C)cc1,14.2,-8.9,1.8,0.9,0.2,10.2
Cc1cc2cc(CCNC(=O)c3ccc(S(=O)(=O)N4CCOCC4)cc3)c(=O)[nH]c2cc1C,-1.7,-7.1,3.9,4.6,0.2,6.8
CCCCCCn1c(=O)[nH]c2nc3cc(N)c(C)cc3nc2c1=O,-13.8,26.1,28.6*,36.9*,59.8*,-10.3
CC(=O)Nc1cccc(N/C(N)=N/c2nc(C)cc(C)n2)c1,1.5,-1.2,-9.4,0.9,-0.5,21.4
Cc1csc(N(C)C(=O)CSc2nnc(COc3cccc4ccccc34)o2)n1,0.8,0.5,5.6,0.0,-0.5,60.9*
O=C(O)c1cc2c(cc1Cl)N1CCCCCC1=NS2(=O)=O,-1.7,-2.5,-5.2,0.2,10.2,8.8
CC1C(=O)NN=C1C(=O)N/N=C\c1ccc(O)cc1O (stereo not drawn),28.6*,-33.9,-16.2,1.5,0.7,29.3
CN1CCC(N2CCN(C3CN(CCc4ccccc4)S(=O)(=O)C3)CC2)CC1 (stereo not drawn),0.4,-3.5,4.2,-0.3,1.0,15.0
CCC(=O)/C=C1/Sc2ccc(OC)cc2N1CC,10.7,-12.2,-18.9,-2.0,-1.1,14.8
COc1ccc(NC(=O)COc2ccc(-n3cnnn3)cc2)cc1OC,5.8,-6.6,-5.8,6.1,3.6,-8.9
COCCCNC(=O)c1ccc2nc(Cc3ccc(OC)cc3)oc2c1,-15.1,36.6*,-6.8,1.9,1.6,4.1
Cc1ccc(S(=O)(=O)NCCc2ccccc2)cc1,2.9,-4.6,3.6,0.2,-0.2,-14.8
CCN1C(=O)/C(=C/C=C2/SCCN2C)SC1=S,-5.5,-0.4,11.9,4.0,2.5,1.9
O=C(Nc1nnc(SCc2ccc(F)cc2)s1)c1cnccn1,4.9,-4.9,-18.2,0.1,0.0,15.0
